# Pf growth 48h = Primary qHTS for delayed death inhibitors of the malarial parasite plastid, 48 hour incubation; P. falciparum luciferase growth in erythrocytes, 48 h; AID 504832, 2011; 5.9% of 310,000 active; Potency, µM (doses to about 28.7 µM), inactives show at the highest dose activity change, negative = inhibition, most hits filed as inhibitors; note: % is set by controls: 0 for no effect and ±100 for the full control effect
#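 Parasite viability was followed by luminescence of a genomically integrated firefly luciferase. Cultures held 0.1% parasitemia at 2% hematocrit (final), incubated under 5% CO2 at 37 C.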
# Pf growth 96h = Primary qHTS for delayed death inhibitors of the malarial parasite plastid, 96 hour incubation. P. falciparum luciferase reporter growth, 96 h. Potency, µM (highest dose often 28.7 µM), for inactives: top-dose activity change, negative = inhibition, hits mostly inhibitors. 6.9% of 320,000 active; note: % is set by controls: 0 for no effect and ±100 for the full control effect
#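 Cell-based qHTS: luciferase-tagged P. falciparum in erythrocytes (2% hematocrit, 0.05% parasitemia final) incubated with compounds for 96 hours, 37 C, 5% CO2; luciferase detection reagent then added and luminescence measured.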
# Sm TGR block = qHTS Assay for the Inhibitors of Schistosoma Mansoni Peroxiredoxins; Schistosoma mansoni thioredoxin glutathione reductase (TGR), Q962Y6; purified TGR, DTNB reduction, TNB absorbance 405 nm; Potency, µM (doses to about 114 µM), for inactives: at the highest dose activity change, negative = inhibition, most hits filed as inhibitors; 3% of 360,000 active; AID 485364, 2010; note: % is set by controls: 0 for no effect and ±100 for the full control effect; nearly all actives have a fitted effect of over 60% in size
#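 Kinetic colorimetric format: TGR-catalysed, NADPH-driven DTNB reduction monitored via TNB absorbance. Enzyme dispensed at 20 nM; compound exposure 15 min at room temperature before reaction start.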
# SARS PLpro yeast = qHTS of Yeast-based Assay for SARS-CoV PLP; S. cerevisiae expressing SARS-CoV PLpro, growth rescue; Potency, µM (highest dose often 32.9 µM), inactives show at the top dose activity, positive = growth rescue, actives largely listed as activators; 0.19% of 330,000 active; AID 485353, 2010; calls by dose curve; note: 0% is about no effect; nearly all actives have a fitted effect of over 55% in size
# * = called active by the depositor; ? = inconclusive; · = no result given; [ ] = remark or other dose. A selection: hits, their analogues and other compounds. The true share with any hit is near 12%. Unless noted, calls come from the whole dose curve; as a rule, active = well fitted curve in the direction sought with a large enough effect; inconclusive = small, poorly fitted or top-dose-only effect, or another doubt; inactive = no such curve, though single readings can be large; an effect the other way counts as inactive or inconclusive. Potency is the fitted concentration of half-maximal effect.
SMILES,Pf growth 48h,Pf growth 96h,Sm TGR block,SARS PLpro yeast
CCOc1ccc(-c2csc(NC(=O)CSCC(=O)O)n2)c2ccccc12,17%,10%,-6%,-4%
CCCOc1ccc(N2C(=O)CC(NCCNc3ccc(S(=O)(=O)CC)cc3)C2=O)cc1 (stereo not drawn),?,-28%,?,-24%
C#CC[N+](C)(C)CC#Cc1ccc(Cl)cc1,1.7µM*,?,40µM*,-18%
CCOC(=O)N1CCC(N(CCOC)C(=O)Nc2ccc(CC)cc2)CC1,-26%,7.4µM*,0%,-3%
CN(C(=O)c1ccccc1C(=O)OCC(=O)c1ccc(F)c(F)c1)C1CCCCC1,?,?,-4%,-9%
Cc1cc2ncn(C(=O)c3ccc4c(c3)OCO4)c2cc1C,35%,2.9µM*,4%,-4%
COCCn1c(SCC(=O)Nc2c(C)n(C)n(-c3ccccc3)c2=O)nnc1-c1ccncc1,-28%,8%,-27%,0%
COc1ccc(CC2c3cc(OC)c(OC)cc3CCN2C)cc1OC (stereo not drawn),-1%,?,1%,0%
CSc1ccccc1NC(=S)NCc1ccc(Cl)cc1,-5%,?,?,15%
CCOC(=O)c1c(-c2ccc(C)cc2)csc1NC(=S)NC(=O)c1ccccc1,10µM*,7.4µM*,0%,4%
CC(C)(C)N1C(=O)c2ccc(C(=O)NCc3ccco3)cc2C1=O,5%,·,25µM*,-1%
Cc1nc(C)c(C(=O)N2CCCC(C(=O)c3ccc(Cl)cc3C)C2)s1 (stereo not drawn),-19%,13µM*,2%,-5%
Cc1ccc(NC(=O)CC2Oc3ccccc3NC2=O)cc1C (stereo not drawn),·,·,0%,·
CCCC(=O)NC(=S)Nc1ccccc1C(=O)OC,10%,40%,-32%,9%
CCOCCn1c(C)c(C(=O)OCC)c2cc(O)c3ccccc3c21,2.3µM*,3.7µM*,-11%,5%
Cc1oc2cc(O)cc(C)c2c(=O)c1-c1cnn(-c2ccccc2)c1,13µM*,-1%,2%,-25%
Cc1cccc(C)c1NC(=O)CCc1nnc2ccc(N3CCCC3)nn12,2%,-13%,2%,3%
C/C(=N\NC(=O)c1nnn(-c2nonc2N)c1C(C)C)c1cc(C)sc1C,-15%,-8%,-15%,7%
CC(=O)CCc1oc2ccc(NC(C)=O)cc2c1-c1ccc(C)o1,?,·,20µM*,-30%
Cc1ccc(C(=O)NC(=S)Nc2cccnc2Cl)cc1,80%,21%,16µM*,-5%
CN(C)S(=O)(=O)c1cccc(-c2nn(-c3ccccc3)cc2/C=C(\C#N)c2nc3ccccc3[nH]2)c1,2.1µM*,1.5µM*,6%,-8%
CCCC(=O)Nc1ccc(-c2csc(N/N=C\c3ccncc3)n2)cc1,8.3µM*,?,18µM*,-1%
CC(C)(C)c1ccc(NC(=O)N2CCCN(c3c(Cl)cncc3Cl)CC2)cc1,10µM*,?,6%,1%
O=C(Nc1c(Cl)ccc2nsnc12)c1cccnc1,22%,51%,3%,-8%
O=C(CCCN1C(=O)/C(=C/c2ccccc2Cl)SC1=S)NNC(=O)c1ccccc1,?,1.9µM*,3%,8%
SMILES,Pf growth 48h,Pf growth 96h,Sm TGR block,SARS PLpro yeast
Cc1cccc(N2C(=O)CSC23C(=O)N(CC(=O)NCc2ccccc2Cl)c2ccccc23)c1 (stereo not drawn),·,·,-2%,·
COc1ccc(C2SCC(=O)Nc3c2c(C)nn3C2CCOC(C)(C)C2)cc1 (stereo not drawn),-6%,6%,0%,4%
Nc1nc2nc(-c3ccccc3)cc(C(F)(F)F)c2s1,-1%,-5%,-4%,0%
O=C(Nc1ccc(Cl)cc1C(=O)NCC1CCCO1)c1ccc(Cl)cc1Cl (stereo not drawn),8.3µM*,-13%,8%,-45%
C=CC#CC[N+]1(CC#Cc2ccccc2)CCOCC1,5.9µM*,4.1µM*,40µM*,-12%
COc1cc(C(=S)N2CCOCC2)ccc1OS(=O)(=O)c1ccccc1[N+](=O)[O-],-9%,51%,3%,-4%
COc1ccc(NC(NC(=O)c2ccc(OC)cc2)C(Cl)(Cl)Cl)cc1 (stereo not drawn),?,4.1µM*,8%,-1%
COc1ccc(N2C(=O)CC(NCCNc3ccc([N+](=O)[O-])cn3)C2=O)cc1 (stereo not drawn),-6%,107%,14µM*,-12%
COc1cc(OC)c(NC(=O)c2sc3nc4n(c(=O)c3c2C)CCCC4)cc1Cl,·,·,50µM*,·
Cc1ccc(C(C)NC(=O)CSc2ccc(S(=O)(=O)N3CCOCC3)cn2)cc1C (stereo not drawn),12µM*,?,-9%,-4%
C=CCOC(=O)C(=O)/C=C/c1csc2ccccc12,-17%,40%,28µM*,-7%
CCC1c2ccc(C)n2CCN1C(=O)Nc1ccccc1OC (stereo not drawn),?,111%,25µM*,-1%
CSc1nc2c(c(=O)n1-c1ccc(F)cc1)SCC2,-22%,0%,-10%,-7%
COc1ccc(Nc2nnc(SCC(=O)N3CC(=O)Nc4ccccc43)s2)cc1,?,2.3µM*,8%,0%
Cc1ccccc1OCC(O)CN(Cc1ccccc1O)C1CCCCC1 (stereo not drawn),0.23µM*,0.19µM*,2%,1%
CCOc1ccc(C2CC(=O)n3nc(C45CC6CC(CC(C6)C4)C5)nc3S2)cc1OC (stereo not drawn),-4%,12µM*,13%,-1%
COc1ccc(CCNC(=O)Cn2cc(C(=O)c3ccccc3)c(=O)c3ccc(C)nc32)cc1OC,·,·,10%,·
Cc1ccc(S(=O)(=O)Oc2ccc(/C=C(/NC(=O)c3ccccc3)C(=O)Nc3ccccc3)cc2)cc1,?,9.3µM*,8%,4%
CC(C)(C)c1ccc(/C=C/C(=O)c2ccc(NC3=NCCCS3)cc2)cc1,17µM*,?,2%,-132%
CC(C)(C)OC(=O)N1CCC[C@H]1C(=O)N/N=C/c1ccc2ncccc2c1,?,12µM*,7%,0%
NC(=O)C1(C(N)=O)OC1c1ccc(Cl)c(Cl)c1 (stereo not drawn),2%,-1%,2%,-4%
Cc1nonc1NC(=O)OCCN1CCOC1=O,?,6.6µM*,2%,2%
CC(=O)c1c[nH]c(C(=O)NCc2cccc(C(F)(F)F)c2)c1,-13%,0%,31%,-1%
COc1ccc(/C=N/Nc2nc(-c3cccnc3)nc3ccccc23)cc1OC,6.6µM*,?,0%,-2%
CC1(C)CCC[C@]2(C)[C@H]3Cc4cc(O)ccc4O[C@]3(C)CC[C@@H]12,·,·,·,8%
SMILES,Pf growth 48h,Pf growth 96h,Sm TGR block,SARS PLpro yeast
Cn1c(CCN2CCOCC2)nc2cc(NC(=O)COc3ccc([N+](=O)[O-])cc3)ccc21,-7%,?,2%,3%
CC1(C)C(=O)Nc2ccccc2N1C(=O)Cn1ncc(Cl)c(Cl)c1=O,?,-1%,10µM*,0%
COc1cc(CN2CCC(CO)(CCOc3ccccc3)CC2)cc(OC)c1,12µM*,12µM*,5%,-1%
O=c1c2c(ncn2C2CCCC2)n(Cc2ccccc2)c(=O)n1CCOc1ccc(Br)cc1,13µM*,13µM*,-27%,-4%
COc1ccc2oc(=O)cc(CN3CCN(c4ccc(F)cc4)CC3)c2c1,·,·,-9%,·
CCn1c(SCc2cccc(Br)c2)nnc1-c1nonc1NC(C)=O,·,·,6%,·
